The source of these data is PubChem BioAssay AID1240 (Sanford-Burnham Center for Chemical Genomics, 2008).

About 800 (1.6%) of roughly 50,000 compounds showed an effect of 50% or more. The full list was thinned out, with strong results kept by preference.

The assay deals with Bcl-2-like protein 10 (Homo sapiens) (UniProt Q9HD36). The experiment in a line: TR3 peptide-Bcl-B binding displacers, biochemical primary FP assay, phenotype converters (AID 1240).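 Further: 0% = Bcl-B with tracer peptide and DMSO and 100% = tracer peptide lacking Bcl-B.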 The conditions noted are these: GST-Bcl-B / FITC-TR3 peptide fluorescence polarization; stronger effect = higher value; compound at 3.75 mg/L.
Chain of Bcl-2-like protein 10 (Homo sapiens) (Q9HD36 whole entry, looked up): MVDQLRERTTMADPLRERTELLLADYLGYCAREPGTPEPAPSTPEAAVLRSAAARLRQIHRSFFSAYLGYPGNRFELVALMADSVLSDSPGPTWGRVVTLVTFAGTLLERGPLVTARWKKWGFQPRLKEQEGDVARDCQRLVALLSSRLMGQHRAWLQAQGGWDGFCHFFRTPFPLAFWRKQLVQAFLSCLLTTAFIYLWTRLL
For the compound `NC(=O)c1ccc(NC(=O)CCN2C(=O)c3ccccc3C2=O)cc1`, the displacement was 26.7%.
Next, `O=C(COc1ccccc1[N+](=O)[O-])Nc1ccc2oc(-c3ccccc3F)nc2c1`: 2.9%; `CCOC(=O)c1c(NC(=O)COc2c(C)cc(C)cc2C)sc(C(=O)Nc2ccccc2)c1C`: 13.1%.
The result for `COc1ccc(NC(=O)C(=O)NCc2ccc(C)cc2)c(OC)c1` reads 10.4%.
The result for `COCCCNC(=O)CN(c1cccc([N+](=O)[O-])c1)S(=O)(=O)c1ccccc1` reads 11.1%; that for `COc1ccc(N(CC(=O)N2CCN(c3ccccc3OC)CC2)S(=O)(=O)c2ccccc2)c(OC)c1`, 8.6%; that for `O=C(N1CCOCC1)n1nnc2ccccc21`, 13.2%.
In the case of `CCOC(=O)C1=C(O)/C(=C/c2ccc(N(C)C)cc2)SC1=Nc1cccc2ccccc12`, the displacement was 168%.
Next, `O=C(O)CCCN1C(=O)/C(=C\c2ccc(-c3ccc(Br)cc3)o2)SC1=S`: -65.6%.
In the case of `COC(C(=O)N1CCCCCC1)(c1ccccc1)c1ccccc1`, the displacement was found to be 16.8%.
Next, `Cc1ccc([N+](=O)[O-])cc1-c1ccc(/C=C2\C(=O)NC(=O)N(c3ccc(Cl)cc3)C2=O)o1`: 6.8%.
For `Cc1cc(NC(=O)CCN2C(=O)/C(=C\c3cccs3)SC2=S)no1`, the displacement was 90.4%.
Next, `COc1ccc(/C=C2\C=C(c3ccc(Cl)cc3)OC2=O)cc1[N+](=O)[O-]`: 36.4%; `Cc1cccc(N2C(=O)/C(=C/c3ccc(N(C)C)cc3)SC2=S)c1`: -5.4%; `CC(NC(=O)CN(c1cccc(C(F)(F)F)c1)S(C)(=O)=O)c1ccccc1` (stereo not given): 0.7%.
The result for `CC1CCC2(CC1)C(C#N)=C(SCC(N)=O)NC(=O)C2C#N` (stereo not given) reads -7.2%; that for `O=C(N/N=C/c1ccco1)c1ccc(C(=O)N/N=C/c2ccco2)cc1`, 27.6%.
For `COc1cc(OC)c(OC)cc1CNc1cccc(C)c1`, the displacement is 4.3%.
Next, `Cc1ccccc1/C=C1/SC(=Nc2ccc(F)cc2)NC1=O`: 7.8%; `N#Cc1c(/N=C\c2ccc(N3CCCCC3)c([N+](=O)[O-])c2)sc2c1CCCC2`: -5.3%; `Cc1ccsc1/C=C1\SC(N2CCN(C)CC2)=NC1=O`: 3%.
Turning to `O=C1S/C(=C\c2ccc(-c3ccc([N+](=O)[O-])cc3)o2)C(=O)N1c1ccccc1`, the displacement came out at 70.2%.
Next, `N#C/C(=C\c1ccc(-c2ccc(Cl)cc2)o1)c1ccc(Cl)cc1`: 123%; `CCN1C(=O)/C(=C\c2ccccc2)C(C(=O)OC)=C1C`: -23.3%; `O=C1/C(=C\c2cccc(C(F)(F)F)c2)SC(=S)N1Cc1ccccc1`: 11%.
Regarding `O=C(O)CCCN1C(=O)/C(=C/c2cccc(Br)c2)SC1=S`, the displacement was 91.2%.
The result for `COc1ccc(Br)cc1/C=C/C(=O)Nc1nc2ccc(C)cc2s1` reads -22.6%; that for `COc1cccc(C2C(C(=O)Nc3ccccc3)=C(C)N=c3s/c(=C\c4ccncc4)c(=O)n32)c1` (stereo not given), 9.6%; that for `CCOc1cc(OCC)cc(C(=O)Nc2ccc3oc(-c4ccc(OC)cc4)nc3c2)c1`, 4.2%.
Next, `COc1ccc(-c2ccc(-c3nnc(-c4cccc(C)c4)o3)cc2)cc1`: -5.4%; `N/C(=N\OC(=O)c1cccc(F)c1)c1ccccc1`: -7.1%; `CC(=O)NC1=NC(=O)/C(=C\c2ccccc2C)S1`: -6.5%.
As for `O=S(=O)(c1ccc(Cl)cc1)n1cccc1`, the displacement was 6.8%.
In the case of `CN(C)c1ccc(-c2ncnn2-c2sc3c(c2C#N)CCCC3)cc1`, the displacement is 3.1%.
With `CCOC(=O)C1=C(O)/C(=C/c2ccc(O)cc2)SC1=Nc1ccc(Cl)cc1`, the displacement turned out to be 104%.
The result for `Cc1ccc(/C=C2\SC(=S)N(CCC(=O)Nc3nccs3)C2=O)cc1` reads 19.4%.
The result for `Cn1c(/C=C/c2ccc3c(c2)OCO3)nc2ccccc2c1=O` reads 1.3%.
For the compound `Cc1cc(/C=N/NC(=O)c2ccccn2)c(C)n1-c1cccc(Cl)c1`, the displacement came to -15.5%.
Turning to `O=C(O)c1cnn2c(C(F)(F)F)cc(-c3cccs3)nc12`, the displacement came out at 5.9%.
Turning to `O=C(c1ccc2nc3c4ccccc4c4ccccc4c3nc2c1)N1CCOCC1`, the displacement amounted to 18.3%.
For the compound `O=C1NC(=S)NC(=O)C1=Cc1cn(CCOc2ccc(Br)cc2)c2ccccc12`, the displacement worked out at 9.1%.
`CN(C)c1ccc(NC(=O)c2ccc(Br)cc2)cc1`: the displacement is 48.8%.
Regarding `CN1C(=O)C(=Cc2ccc(N3CCOCC3)cc2)C(=O)N(C)C1=O`, the displacement came to 8.9%.
In the case of `COc1ccccc1CC(=O)NCc1ccco1`, the displacement was 10.3%.
Next, `COc1ccc(Cc2noc(COc3ccc(Cl)cc3)n2)cc1`: 2.7%; `CC1=C(C#N)c2nc(N)c(C#N)c(C)c2/C1=C\c1cc([N+](=O)[O-])ccc1Cl`: 0.6%.
Consider `CCOC(=O)C1=C(O)/C(=C/c2ccc(Br)cc2)SC1=Nc1ccc([N+](=O)[O-])cc1`, for which the displacement is 15%.
As for `CCOC(=O)C(Cc1cc(C)c(CC(C(=O)OCC)C(=O)OCC)cc1C)C(=O)OCC`, the displacement was determined as -8.7%.
As to `Cc1ccccc1NC(=O)c1c(NC(=O)c2ccccc2Br)sc2c1CCCCC2`, the displacement came out at 76.6%.
For the compound `CC(C)(C)OC(=O)COc1ccc2cc(-c3nc4ccccc4s3)c(=O)oc2c1`, the displacement came to 92%.
Next, `COc1cccc(/C=N/Nc2nc(-c3ccc(C)cc3)nc3ccccc23)c1O`: 3.4%; `Cc1cc(NC(=O)CCN2C(=O)/C(=C/c3ccc(F)cc3)SC2=S)no1`: 19%; `CCOC(=O)c1ccc(NC(=O)CC)cc1`: 4.7%.
The result for `NC(=O)C1CCN(C(=O)c2ccc([N+](=O)[O-])cc2)CC1` reads 4.4%; that for `Nc1nonc1N=Cc1cc(Br)ccc1O`, -12.8%.
Consider `O=C(Nc1ccc(F)c(Cl)c1)c1cc([N+](=O)[O-])ccc1Cl`, for which the displacement was -10.3%.
Next, `CCOc1cc(/C=C2/SC(=S)N(CC)C2=O)cc(Br)c1OCCOc1cccc(OC)c1`: 92.3%.
With `O=C(/C=C\c1ccc(-c2cc(Cl)ccc2Cl)o1)c1ccccc1`, the displacement was 24.9%.
As to `COc1cccc(-n2c(O)c(C=Nc3cccc(Cl)c3)c(=O)[nH]c2=O)c1`, the displacement was -3.7%.
For the compound `O=C(CC1S/C(=N\N=C\c2cccs2)NC1=O)Nc1ccc(C(=O)O)cc1` (stereo not given), the displacement was found to be 121%.
Next, `C=CCN1C(=O)/C(=C\c2cccc(OCc3cccc4ccccc34)c2)SC1=S`: 15.9%; `COc1ccc(-n2c(O)c(/C=C3\C=CC=N3)c(=O)[nH]c2=O)cc1`: 85.4%.
For the compound `CC(=O)c1cccc(NC(=O)/C(=C\c2cccnc2)NC(=O)c2ccccc2)c1`, the displacement is -5.3%.
The result for `Cc1cccc(OCC(=O)O/N=C(\N)c2cccc(C)c2)c1` reads -9.8%; that for `CCC1=NN2C(=N)/C(=C/c3ccc(-c4ccc(F)c(Cl)c4)o3)C(=O)N=C2S1`, -0.2%.
